Only some compounds are listed: those with a hit (about 4.9% of all), similar ones and a draw of the others.
Platelet DG rel: inhibitors of platelet dense granule secretion, primary screen, cell-based, MLPCN, human platelets | human platelet-rich plasma, SFLLRN dense granule ATP release, luminescence | inhibition, %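 (compounds screened at 7.5 µM in platelet-rich plasma)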 | 300,000 compounds, 0.22% hits;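 active = mean replicate score, as percent of positive control, at or above 50; inconclusive = mean below 50 but at least one replicate at or above 50; inactive = mean and every replicate below 50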
HSP90 inh: HSP90 inhibitors, primary screen, cell lysate, luminescence; Heat shock protein HSP 90 (rabbit reticulocyte lysate; luciferase refolding); Rabbit reticulocyte lysate, luciferase refolding luminescence, 3 h; inhibition, % at 5.6 µM; 290,000 compounds, 0.91% hits; AID 1789, 2009;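 active = inhibition above the screen-wide mean plus 3 SD, computed separately per campaign, cut at about 16% in these data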;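 note: 0% = DMSO wells and 100% = 60 µM geldanamycin wells; inhibitors lower the luminescence because luciferase stays unfolded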
HSF1 inhib: HSF1 inhibitors in luciferase reporter cells, primary screen, cell-based, NIH3T3, luminescence; 300,000 compounds, 0.77% hits; NIH3T3-HGL HSE-luciferase, MG132-induced, luminescence 8 h; active compounds read low; activity change, negative = inhibition, % at 7.5 µM (by protocol);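 active = more than half of replicate wells show activity change below -50%, luminescence cut by over half; inconclusive = some wells, but at most half, below -50%; inactive = no replicate well below -50%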;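 note: luciferase reports HSF-1 transcriptional activity via heat shock element; 0% = median of DMSO wells and -100% = zero luminescence signal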
dFosB act: activators of delta FosB homodimer, primary screen, biochemical, fluorescence polarization, TAMRA-CDK5 oligo, single point; purified delta FosB; percent of positive-control signal above neutral wells; activation, % at 25 µM; 340,000 compounds, 0.99% hits; AID 493131, 2011;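 active = mean activation above about 17%, with every replicate also reaching it, limit read from the data, passing the limit was not always enough; inconclusive = only one of the two conditions met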
Target sequence (P13346 whole entry, looked up): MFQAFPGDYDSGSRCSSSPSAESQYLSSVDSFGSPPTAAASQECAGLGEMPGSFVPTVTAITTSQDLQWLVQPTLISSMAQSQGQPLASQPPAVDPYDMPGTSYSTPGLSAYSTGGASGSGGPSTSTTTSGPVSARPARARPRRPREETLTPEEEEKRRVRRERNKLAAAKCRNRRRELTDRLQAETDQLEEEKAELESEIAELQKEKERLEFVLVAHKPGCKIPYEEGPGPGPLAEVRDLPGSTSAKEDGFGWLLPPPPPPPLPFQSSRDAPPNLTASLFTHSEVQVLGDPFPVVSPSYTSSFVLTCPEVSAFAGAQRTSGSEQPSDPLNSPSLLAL
HSF-1 act: HSF-1 activators, primary screen, NIH3T3-HGL cells, MG132 stress, luminescence, single point. AID 504408, 2011. 300,000 compounds, 1.7% hits. activation, % at 9 µM. NIH3T3-HGL HSF-1 luciferase reporter, 8 h; 100% = twice DMSO control signal;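 active = mean replicate activation of at least 50% with a set share of replicates each reaching 50%; inconclusive = only one of those two conditions met; inactive = mean below 50% and too few replicates reaching it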;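 note: 0% = median of the neutral control wells and 100% = twice that signal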
MPTP inh: mitochondrial permeability transition pore inhibitors, primary screen, biochemical, isolated mouse mitochondria, absorbance; Ca2+ swelling absorbance, 30 min; inhibition, % at 10 µM; 360,000 compounds, 1.4% hits;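 active = inhibition of 50% or more, scaled per plate between neutral and stimulator controls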;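 note: 0% = DMSO wells given calcium and 100% = 1 mM EGTA wells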
* hit, by the source's call; ? = inconclusive; · = no result shown.

SMILES	Platelet DG rel	HSP90 inh	HSF1 inhib	dFosB act	HSF-1 act	MPTP inh
CCOc1ccc(N2CC(C(=O)NCCc3c[nH]c4ccc(OC)cc34)CC2=O)cc1 (stereo not drawn)	1	1	-6	-12	0	0
O=C(N/N=C/c1ccccc1Cl)c1n[nH]c2c1CCCC2	22	20*	-67*	5	-72	1
NC(=O)c1c(N)sc2c1CCCC2	3	-4	0	0	-16	0
CC(=O)N/N=C\c1ccccc1OC/C=C/c1ccccc1	-2	8	1	-10	11	1
COc1ccc(NCc2nnc(SCC(=O)Nc3cccc(C)c3)o2)cc1	12	-4	-54*	-4	-61	2
CC(C)NC(=O)c1ccc2c3n(nc2c1)-c1ccc(Cl)cc1CO3	11	·	19	-6	35	-1
Cc1c(C#N)c(O)[nH]c(=O)c1N=Nc1ccc(Br)cc1C(=O)O	5	0	-6	-4	-2	0
Cc1cccc2nc(COc3ccc(-c4ccccc4)cc3)cn12	21	1	32	·	65*	·
N#Cc1c(N)nc(SCc2ccncc2)c(C#N)c1-c1cccs1	6	-2	-68*	-22	-70	1
CC(C)[C@H]1COCCS(=O)(=O)N1Cc1ccccc1-c1ccccc1	·	·	·	-6	·	0
CCn1cc(C(=O)NN)c(=O)c2cc(F)c(NC3CCCCC3)cc21	5	1	19	-8	66*	-1
CCOC(=O)c1c(C)[nH]c(C(=O)CSc2ccccc2)c1C	-2	8	27	4	59*	-6
CCOC(=O)N1CCN(C(=O)CN2C(=O)COc3ccc(S(=O)(=O)N4CCOCC4)cc32)CC1	1	2	31	0	58*	0
CSc1nc2c(c(-c3ccc(O)cc3)c1C#N)CCC2	63*	-1	3	-15	-7	0
CCC(C)c1ccc(OCC(=O)Nc2ccc3c(c2)C(=O)NC3=O)cc1 (stereo not drawn)	1	-4	-1	3	-11	0
CS(=O)(=O)N(CC(=O)NN=C1CCCCCC1)c1ccc(Oc2ccccc2)cc1	3	0	-1	-7	12	5
O=C(C(=O)N1CCCCC1)c1cn(CC(=O)N2CCCCCC2)c2ccccc12	-8	-2	-6	-11	-6	0
CCC(C)C(=O)N1CCc2cc(-c3csc(N)n3)ccc21 (stereo not drawn)	-1	3	0	-2	29	-1
CC1C(=O)C(C)C(c2cc(Cl)ccc2O)NC1c1cc(Cl)ccc1O (stereo not drawn)	3	2	5	20*	13	3
COc1ccc(-n2nc3c(c2NC(=O)C(C)Oc2ccccc2)CS(=O)C3)cc1 (stereo not drawn)	-8	6	-7	1	-4	2
Cc1ccc(/C=C/C(=O)Nc2ccccc2C(N)=O)cc1	?	2	18	4	59*	0
CCOCCCNC(=S)Nc1ccc2nc(N3CCOCC3)cc(C)c2c1	-12	4	76	-5	125*	-1
COc1ccc2cc3c(N)nn(C(=O)c4ccccc4Cl)c3nc2c1	14	-4	-51*	-3	-63	1
Cc1ccc(F)cc1C(=O)N1CCCC1(C)C(=O)NCC(C)C (stereo not drawn)	·	·	·	·	·	0
CC(C)CCNC(=O)CCCn1c(=O)[nH]c2ccc(Br)cc2c1=O	-3	2	-2	-4	10	-2
SMILES	Platelet DG rel	HSP90 inh	HSF1 inhib	dFosB act	HSF-1 act	MPTP inh
COC(=O)C1=C(C(=O)OC)[C@@H]2N(C)c3ccccc3[C@@]23C[C@@H](C(=O)OC)N(C(=O)CC(C)C)C3=N1	0	·	-75*	-5	-80	-2
COCc1cn(CC(C)n2c(=O)c3ccccc3n2Cc2cc(C(C)C)no2)nn1 (stereo not drawn)	·	·	·	·	·	2
Cc1nc2scc(C)n2c(=O)c1S(=O)(=O)N1CCN(c2cccc(C(F)(F)F)c2)CC1	-1	-1	-65*	-23	-70	0
Cc1nc(NC(=O)c2ccc(Cl)cc2)sc1-c1csc(Nc2cccc(F)c2)n1	2	69*	12	·	13	·
O=C(CSc1nnc(-c2ccncc2)o1)N1CCc2ccccc2C1	19	2	-1	-7	5	-1
COC(=O)c1cccc(N(CC(=O)NC2CCCCC2)C(=O)CNC(=O)c2cccs2)c1	2	-3	1	-5	-3	1
CCn1c(SCC(=O)N/N=C/C=C/c2ccco2)nc2ccccc21	1	3	47	-4	78*	2
CCOc1ccc(/C=C/[N+](=O)[O-])c2ccccc12	2	2	47	-10	76*	4
COc1ccc(CCC(C)NC(=O)Cc2ccc(OC)c(OC)c2)c(OC)c1 (stereo not drawn)	11	1	5	3	-11	0
N#C/C(=C/c1cccc(C(F)(F)F)c1)c1nc(CCN2C(=O)c3ccccc3C2=O)cs1	0	-4	-59*	0	-65	10
CCCOc1ccc(-c2c(C(=O)N/N=C/c3ccsc3)nnn2-c2nonc2N)cc1	13	-2	3	20*	8	0
CS(=O)(=O)c1cccc(C(=O)OCC(=O)Nc2ccc3c(c2)OCO3)c1	·	·	·	0	·	0
COc1ccc(/C=C/C(=O)OCC(=O)N(C)c2c(N)n(Cc3ccccc3)c(=O)[nH]c2=O)cc1OC	·	·	·	0	·	0
CCN(CC(=O)Nc1cc(Cl)cc(Cl)c1)CC(=O)NC1CCS(=O)(=O)C1 (stereo not drawn)	·	·	·	-3	·	-2
O=C(NCCN1CCOCC1)c1ccc(NS(=O)(=O)c2cccc([N+](=O)[O-])c2)cc1	-19	·	-7	-9	11	0
CC(=O)Nc1ccc(OS(=O)(=O)c2ccccc2C)cc1	3	5	-91*	2	-93	-1
CCN=C1S/C(=C\c2ccc(O)c(OCC)c2)C(=O)N1CC	29	-1	0	-10	-15	0
Cc1ccc(OCCNC(=O)c2ccccc2F)cc1	-2	-3	6	4	23	0
Cn1c(CCN2CCCCC2)nc2cc(NC(=O)COc3ccccc3)ccc21	-1	-1	54	-4	58*	2
COc1ccc(NC(=O)C2Cc3ccccc3C(=O)O2)cc1 (stereo not drawn)	5	·	-71*	2	-76	0
COc1ccc(-c2noc(CCC(=O)NCc3cc(Br)ccc3OC)n2)cc1	-28	-3	-7	3	-20	0
Cc1cccc2cc3c(nc12)SC(=NCC1CCCO1)N(Cc1ccco1)C3 (stereo not drawn)	-1	9	166	-1	190*	0
CC(=O)c1cccc(NC(=S)NC(=O)c2ccccc2)c1	5	-2	22	-17	55*	0

High-throughput results (PubChem BioAssay)
